Records with an inconclusive call do not appear. The source made the active and inactive calls. Rule for the calls: active = hit-call score of the fitted dose curve at least 0.9, where 1 is the maximum; inconclusive = response in the unintended direction; inactive = score below 0.9.

In this test the target is Glucocorticoid receptor (Homo sapiens) (UniProt P04150). In words: ATG_hGR_EcoTox2: Attagene TRANS-FACTORIAL EcoTox-2 HepG2 Assay for human Glucocorticoid Receptor (GR). As for the experimental part: ATG_EcoTox2 is a cell-based, multiplexed assay created by modifying the existing Attagene TRANS-FACTORIAL system to include a panel of nuclear receptors from some or all the following species: human (Homo sapiens), african clawed frog (Xenopus laevis), rainbow trout (Oncorhynchus mykiss), japanese medaka (Oryzias latipes), and zebrafish (Danio rerio). The ECOTOX2-FACTORIAL format uses HepG2, a human liver cell line, with measurements taken at 24 hours after chemical dosing in a 24-well plate. ATG_hGR_EcoTox2 is one of 29 assay components calculated in the ATG_EcoTox2 assay. It is designed to make measurements of mRNA induction, a form of inducible reporter, as detected with fluorescence intensity signals by Reverse transcription polymerase chain reaction (RT-PCR) and Capillary electrophoresis technology.The assay endpoint ATG_hGR_EcoTox2 was analyzed in the positive analysis fitting direction relative to DMSO as the negative control and baseline of activity. Using a type of inducible reporter, measures of mRNA for gain-of-signal activity can be used to understand the reporter gene at the transcription factor-level as they relate to the gene for glucocorticoid receptor. Furthermore, this assay endpoint can be referred to as a primary readout, because this assay has produced multiple assay endpoints where this one serves a reporter gene function. To generalize the intended target to other relatable targets, this assay endpoint is annotated to the nuclear receptor intended target family, where the subfamily is steroidal.
Sequence of Glucocorticoid receptor (Homo sapiens) (P04150 whole entry, looked up): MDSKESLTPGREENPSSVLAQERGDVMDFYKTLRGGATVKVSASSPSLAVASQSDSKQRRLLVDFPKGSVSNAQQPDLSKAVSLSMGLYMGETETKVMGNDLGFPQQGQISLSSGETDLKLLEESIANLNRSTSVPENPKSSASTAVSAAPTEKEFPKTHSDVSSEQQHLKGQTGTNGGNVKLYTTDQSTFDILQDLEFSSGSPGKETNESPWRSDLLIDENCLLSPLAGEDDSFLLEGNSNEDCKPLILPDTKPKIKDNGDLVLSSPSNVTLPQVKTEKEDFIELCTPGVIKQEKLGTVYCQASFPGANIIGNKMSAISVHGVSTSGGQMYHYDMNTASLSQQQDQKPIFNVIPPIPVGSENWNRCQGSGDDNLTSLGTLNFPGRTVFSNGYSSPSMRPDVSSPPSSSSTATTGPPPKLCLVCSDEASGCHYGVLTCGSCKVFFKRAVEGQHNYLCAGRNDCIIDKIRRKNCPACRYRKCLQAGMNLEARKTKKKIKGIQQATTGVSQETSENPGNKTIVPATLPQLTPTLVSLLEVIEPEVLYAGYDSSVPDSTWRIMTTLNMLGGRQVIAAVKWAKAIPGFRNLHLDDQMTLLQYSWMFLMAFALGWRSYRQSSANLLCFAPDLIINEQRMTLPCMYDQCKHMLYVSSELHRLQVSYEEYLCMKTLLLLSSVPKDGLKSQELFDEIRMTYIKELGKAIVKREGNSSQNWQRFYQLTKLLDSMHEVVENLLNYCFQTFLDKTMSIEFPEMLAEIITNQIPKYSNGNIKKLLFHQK
Human liver HepG2 cells are transiently transfected with multiple reporter transcription units (MRTUs) in 6-well plates using FuGene 6 reagent (Roche; 3 ml FuGene/1 mg DNA). The MRTU constructs are regulated by a cis-regulating element (promoter). Each RTU expresses a GAL4-UAS that regulates the transcription of a nearby target reporter gene sequence. A major difference between the CIS and TRANS system is that in CIS activities of endogenous TFs are measured, whereas the TRANS assay evaluates changes in activities of exogenous, chimeric NR-Gal4 proteins. […] At the end of 24 hour incubation, total RNA was isolated using TriZol reagent (Invitrogen). The isolated RNA is then reverse-transcribed using oligo(dT) primer and Mo-MLV reverse transcriptase (Invitrogen) with DNAse I (Ambion) treatment for 30 min. The one-tenth of the produced cDNA was amplified by PCR using Taq DNA polymerase (Invitrogen) and two reporter sequence-specific primers. […] The fragments were purified using Qiaquick PCR columns (Qiagen), analyzed on an ABI 3130xL genetic analyzer (Applied Biosystems) with peak positions identified by using a set of X-rhodamine (ROX)-labeled MapMarker1000 molecular weight standards (BioVentures). […]
On to `CC(C)(Oc1ccc(Cl)cc1)C(=O)O`, for which the outcome was inactive.

`O=P(Oc1ccccc1)(Oc1ccccc1)Oc1ccccc1`: the call was inactive.

A word on the AC50: it is the concentration giving half of the maximal activity seen. As to `CC(c1cc2ccccc2s1)N(O)C(N)=O` (centres undefined), the AC50 was 50 µM (active).

`CCCCOCN(C(=O)CCl)c1c(CC)cccc1CC`: the outcome was inactive.

The values are drawn from PubChem BioAssay AID2284372 (EPA ToxCast).
